Measurements: PubChem BioAssay AID1159580 (chemical genetic matrix, 2015)
Among all 5,500 compounds or so, about 2,000 (36%) were called active. Roughly 18% stayed inconclusive and do not appear here. No stated cut-off is given here; in the data, active means normalized growth mostly below about 0.91 (no sharp cut-off); inconclusive means no clear call, values can overlap the other calls; inactive means mostly above about 0.92. This is one part of the list.

Assay: chemical genetic growth profiling, strain panel (AID 1159580);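 further: tested at 20 µM; growth read once vehicle control cultures reached saturation at 30 °C; 1 = growth at the plate median or of vehicle wells; lower values mean less growth of the strain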
Conditions: growth OD

Measured: normalized growth

CCCCCCc1ccc(O)cc1O
inactive: S. cerevisiae deletion strains, locus YJL187C, strain SWE1, hits give low values 0.952 | S. cerevisiae deletion strains, locus YJR043C, strain POL32, hits give low values 0.876 | S. cerevisiae deletion strains, locus YKL068W, hits give low values 0.967 | S. cerevisiae deletion strains, locus YKL085W, strain MDH1 (second series), hits give low values 0.954 | S. cerevisiae deletion strains, locus YKL085W, strain MDH1, hits give low values 0.954 | S. cerevisiae deletion strains, locus YKL190W, strain CNB1, hits give low values 0.944 | S. cerevisiae deletion strains, locus YKR026C, strain gcn3, hits give low values 0.972 | S. cerevisiae deletion strains, locus YKR091W, strain srl3, hits give low values 0.973 | S. cerevisiae deletion strains, locus YLL001W, strain dnm1, hits give low values 0.935 | S. cerevisiae deletion strains, locus YLL041C, strain sdh2, hits give low values 0.973 | S. cerevisiae deletion strains, locus YLR058C, strain SHM2, hits give low values 0.915 | S. cerevisiae deletion strains, locus YLR102C, strain apc9, hits give low values 0.955 | S. cerevisiae deletion strains, locus YLR268W, strain sec22, hits give low values 0.913 | S. cerevisiae deletion strains, locus YLR342W, strain FKS1 (second series), hits give low values 0.87 | S. cerevisiae deletion strains, locus YLR342W, strain FKS1, hits give low values 0.973 | S. cerevisiae deletion strains, locus YLR357W, strain rsc2, hits give low values 1.07 | S. cerevisiae deletion strains, locus YLR370C, strain arc18, hits give low values 0.925 | S. cerevisiae deletion strains, locus YLR384C, strain iki3, hits give low values 0.997 | S. cerevisiae deletion strains, locus YML016C, strain PPZ1, hits give low values 0.947 | S. cerevisiae deletion strains, locus YML124C, strain tub3, hits give low values 0.934 | S. cerevisiae deletion strains, locus YMR125W, strain sto1, hits give low values 1.04 | S. cerevisiae deletion strains, locus YMR129W, hits give low values 0.976 | S. cerevisiae deletion strains, locus YMR231W, strain pep5, hits give low values 0.999 | S. cerevisiae deletion strains, locus YNL209W, strain ssb2, hits give low values 0.972 | S. cerevisiae deletion strains, locus YNL250W, strain rad50, hits give low values 0.986 | S. cerevisiae deletion strains, locus YNL271C, strain bni1, hits give low values 0.952 | S. cerevisiae deletion strains, locus YNL322C, strain KRE1 (second series), hits give low values 0.927 | S. cerevisiae deletion strains, locus YNR049C, strain mso1, hits give low values 0.978 | S. cerevisiae deletion strains, locus YOL012C, strain htz1 1.21 | S. cerevisiae deletion strains, locus YOR061W, strain CKA2, hits give low values 0.962 | S. cerevisiae deletion strains, locus YOR069W, strain VPS5, hits give low values 0.97 | S. cerevisiae deletion strains, locus YOR070C, strain gyp1, hits give low values 0.95 | S. cerevisiae deletion strains, locus YOR080W, strain dia2, hits give low values 0.969 | S. cerevisiae deletion strains, locus YOR083W, strain WHI5, hits give low values 0.908 | S. cerevisiae deletion strains, locus YOR136W, strain idh2, hits give low values 0.928 | S. cerevisiae deletion strains, locus YOR265W, strain rbl2, hits give low values 0.957 | S. cerevisiae deletion strains, locus YOR316C, strain cot1, hits give low values 0.956 | S. cerevisiae deletion strains, locus YPL106C, strain sse1, hits give low values 1.05 | S. cerevisiae deletion strains, locus YPL241C, strain CIN2, hits give low values 0.953 | S. cerevisiae deletion strains, locus YPR119W, strain clb2, hits give low values 0.956 | S. cerevisiae deletion strains, locus YPR141C, strain kar3, hits give low values 0.963 | S. cerevisiae strains, strain wild type, hits give low values 0.926
active: S. cerevisiae deletion strains, locus YJR066W, strain TOR1, hits give low values 0.813 | S. cerevisiae deletion strains, locus YKL009W, strain mrt4, hits give low values 0.868 | S. cerevisiae deletion strains, locus YKL160W, strain elf1, hits give low values 0.901 | S. cerevisiae deletion strains, locus YKR001C, strain vps1, hits give low values 0.325 | S. cerevisiae deletion strains, locus YLL026W, hits give low values 0.915 | S. cerevisiae deletion strains, locus YLR027C, strain aat2, hits give low values 0.855 | S. cerevisiae deletion strains, locus YLR039C, strain RIC1, hits give low values 0.291 | S. cerevisiae deletion strains, locus YLR113W, strain HOG1, hits give low values 0.744 | S. cerevisiae deletion strains, locus YLR221C, strain rsa3, hits give low values 0.824 | S. cerevisiae deletion strains, locus YLR258W, strain gsy2, hits give low values 0.891 | S. cerevisiae deletion strains, locus YLR262C, strain YPT6 (second series), hits give low values 0.582 | S. cerevisiae deletion strains, locus YLR262C, strain YPT6, hits give low values 0.449 | S. cerevisiae deletion strains, locus YLR320W, strain mms22, hits give low values 0.74 | S. cerevisiae deletion strains, locus YLR330W, strain CHS5, hits give low values 0.872 | S. cerevisiae deletion strains, locus YLR371W, strain rom2, hits give low values 0.622 | S. cerevisiae deletion strains, locus YLR418C, strain cdc73, hits give low values 0.767 | S. cerevisiae deletion strains, locus YML032C, strain rad52, hits give low values 0.784 | S. cerevisiae deletion strains, locus YML120C, strain ndi1, hits give low values 0.836 | S. cerevisiae deletion strains, locus YMR058W, strain fet3, hits give low values 0.881 | S. cerevisiae deletion strains, locus YMR078C, strain ctf18, hits give low values 0.912 | S. cerevisiae deletion strains, locus YMR205C, strain PFK2, hits give low values 0.749 | S. cerevisiae deletion strains, locus YMR223W, strain ubp8, hits give low values 0.801 | S. cerevisiae deletion strains, locus YMR307W, strain GAS1, hits give low values 0.563 | S. cerevisiae deletion strains, locus YNL067W, strain RPL9B, hits give low values 0.779 | S. cerevisiae deletion strains, locus YNL071W, strain lat1, hits give low values 0.64 | S. cerevisiae deletion strains, locus YNL183C, strain NPR1, hits give low values 0.813 | S. cerevisiae deletion strains, locus YNL233W, strain BNI4, hits give low values 0.858 | S. cerevisiae deletion strains, locus YNL248C, strain rpa49, hits give low values 0.84 | S. cerevisiae deletion strains, locus YNL298W, strain CLA4, hits give low values 0.831 | S. cerevisiae deletion strains, locus YNL307C, strain MCK1, hits give low values 0.322 | S. cerevisiae deletion strains, locus YNR052C, strain pop2, hits give low values 0.77 | S. cerevisiae deletion strains, locus YOL147C, strain pex11, hits give low values 0.803 | S. cerevisiae deletion strains, locus YOR001W, strain rrp6, hits give low values 0.876 | S. cerevisiae deletion strains, locus YOR106W, strain vam3, hits give low values 0.837 | S. cerevisiae deletion strains, locus YOR144C, strain elg1, hits give low values 0.861 | S. cerevisiae deletion strains, locus YOR184W, strain ser1, hits give low values 0.685 | S. cerevisiae deletion strains, locus YOR231W, strain MKK1, hits give low values 0.801 | S. cerevisiae deletion strains, locus YOR270C, strain vph1, hits give low values 0.73 | S. cerevisiae deletion strains, locus YOR290C, strain snf2, hits give low values 0.819 | S. cerevisiae deletion strains, locus YPL051W, strain arl3, hits give low values 0.705 | S. cerevisiae deletion strains, locus YPL078C, strain atp4, hits give low values 0.891 | S. cerevisiae deletion strains, locus YPL240C, strain hsp82, hits give low values 0.924 | S. cerevisiae deletion strains, locus YPL256C, strain CLN2, hits give low values 0.782 | S. cerevisiae deletion strains, locus YPR163C, strain tif3, hits give low values 0.906 | S. cerevisiae deletion strains, locus YPR167C, strain met16, hits give low values 0.868 | S. cerevisiae deletion strains, strain wtn01, hits give low values 0.768
